Among the data in the antibiotic and cytotoxicity screens of Wong et al. (2023) are cytotoxicity call values, retold here.

Among all 39,000 compounds or so, about 1,500 (3.8%) were called active. The list comes from a sample in which actives are over-represented; it also holds similar structures and randomly drawn compounds.

This assay concerns HSkMC (human skeletal muscle cells). Nature of the assay: cytotoxicity call (relative viability < 0.9). Particulars: 10 µM.
Take `C[C@H](CO)N1C[C@H](C)[C@@H](CN(C)C(=O)C2CCCCC2)OCCCC[C@H](C)Oc2ccc(NS(=O)(=O)c3ccc(Cl)cc3)cc2C1=O`: the cytotoxicity call is “inactive”.

For the compound `Cc1ccc(S(=O)(=O)Nc2ccc3c(c2)CC(=O)N([C@H](C)CO)C[C@@H](C)[C@@H](CN(C)Cc2ccc(Cl)c(Cl)c2)O3)cc1`, the cytotoxicity call is “active”.

In the case of `Cc1noc(C)c1S(=O)(=O)N(C)C[C@@H]1Oc2ccc(NC(=O)NC3CCCCC3)cc2CC(=O)N([C@H](C)CO)C[C@H]1C`, the cytotoxicity call was “inactive”.

Take `O=C1CN(S(=O)(=O)Cc2ccccc2)C[C@H]2[C@H](c3ccc(C#Cc4ccc(F)cc4)cc3)[C@H](CO)N12`: the cytotoxicity call is “active”.

Consider `O=C1OCC=C[C@H]2O[C@@]34C=CCN(Cn5nnc6ccccc65)C(=O)[C@H]3N(CCO)C(=O)[C@@H]4[C@@H]12`, for which the cytotoxicity call is “inactive”.

For the compound `C[C@H](CO)N1C[C@H](C)[C@H](CN(C)S(=O)(=O)c2ccccc2)Oc2ccc(NC(=O)Cc3ccccc3)cc2C1=O`, the cytotoxicity call is “inactive”.

For the compound `Cc1noc(C)c1NC(=O)N(C)C[C@H]1OCCCC[C@@H](C)Oc2ccc(NC(=O)c3ccccc3)cc2C(=O)N([C@@H](C)CO)C[C@H]1C`, the cytotoxicity call is “inactive”.

Regarding `C[C@H](CO)N1C[C@H](C)[C@@H](CN(C)Cc2ccc(-c3ccccc3)cc2)Oc2ccc(NC(=O)Nc3ccc(C(F)(F)F)cc3)cc2C1=O`, the cytotoxicity call is “active”.

`C=CCC[C@H](Cc1ccc(F)cc1)C(=O)O[C@H](CNC(=O)[C@@H](CC=C)CC(=O)N(CCO)Cc1ccccc1)c1ccccc1`: the cytotoxicity call is “inactive”.

For `COc1ccc(NC(=O)Nc2ccc3c(c2)C(=O)N([C@H](C)CO)C[C@H](C)[C@H](CN(C)S(=O)(=O)c2c(C)noc2C)OCCCC[C@@H](C)O3)cc1`, the cytotoxicity call was “inactive”.

As to `COC1=C(OC)C(=O)C(CCCCCCCCCCO)=C(C)C1=O`, the cytotoxicity call was “active”.

As for `CO[C@@H]1CN(C)C(=O)c2cc(NC(=O)NC3CCCCC3)ccc2OC[C@H](C)N(CCc2ccccc2)C[C@H]1C`, the cytotoxicity call was “inactive”.

Take `CO[C@@H](C(=O)N(C)C[C@H]1OCc2ccccc2-c2c(n(C)c3ccccc23)C(=O)N([C@H](C)CO)C[C@@H]1C)c1ccccc1`: the cytotoxicity call is “inactive”.

With `COc1ccc([Si](C)(C)[C@@H]2[C@@H](CC(=O)N(CCO)Cc3ccccc3)O[C@]3(C(=O)N(C)c4c(Br)cc(C)cc43)[C@H]2C)cc1`, the cytotoxicity call is “inactive”.

As to `CCCNC(=O)N[C@H]1CC[C@@H](CC(=O)N2CCN(C)CC2)O[C@@H]1CO`, the cytotoxicity call is “inactive”.

Regarding `Cc1[nH]c(=O)[nH]c(=O)c1S(=O)(=O)N1CCN(c2ccccc2)CC1`, the cytotoxicity call is “inactive”.

Take `COc1ccc(COC[C@@]23Oc4ccccc4[C@@H](NC(=S)N2C)[C@@H]3CO[Si](C)(C)C(C)(C)C)cc1`: the cytotoxicity call was “inactive”.

For the compound `C[C@H]1CN([C@@H](C)CO)C(=O)Cc2cc(NC(=O)CCC(F)(F)F)ccc2O[C@H]1CN(C)Cc1ccc(-c2ccccc2)cc1`, the cytotoxicity call was “inactive”.

Turning to `COc1ccccc1CNC(=O)C[C@H]1CC[C@@H]2[C@H](COC[C@H](O)CN2C(=O)Nc2ccc(F)cc2)O1`, the cytotoxicity call was “inactive”.

In the case of `COc1ccc2c3c([nH]c2c1)[C@@H](CO)N(C[C@]13CCN(CC1)CC1CCCCC1)C(=O)Nc1cccc(c1)F`, the cytotoxicity call is “active”.

With `C[C@H]1CN([C@@H](C)CO)C(=O)c2cccc(NC(=O)Nc3cccc4ccccc34)c2O[C@@H]1CN(C)S(=O)(=O)c1cccs1`, the cytotoxicity call is “active”.

Consider `COc1ccc(NC(=O)Nc2ccc3c(c2)C(=O)N([C@H](C)CO)C[C@@H](C)[C@H](CN(C)S(=O)(=O)c2c(C)noc2C)OCCCC[C@@H](C)O3)cc1`, for which the cytotoxicity call was “inactive”.

Consider `COc1ccc2c3c(n(c2c1)C)[C@H](CO)N(Cc1ccccc1F)C[C@]13CN(C1)C(=O)C1CCOCC1`, for which the cytotoxicity call was “inactive”.

As to `COc1ccc(NC(=O)Nc2cccc3c2O[C@@H](CN(C)Cc2ccc(Oc4ccccc4)cc2)[C@H](C)CN([C@@H](C)CO)C3=O)cc1`, the cytotoxicity call is “inactive”.

As for `C=CCOC(=O)[C@@H]1[C@H]2C(=O)O[C@H](c3ccccc3)[C@H](c3ccccc3)N2[C@H](c2ccc(OCCOC(=O)[C@H]3C[C@H]4C(=O)N[C@@H](CCCCN(C)C)C(=O)N4[C@H]3c3cccc(OCCO)c3)cc2)[C@@]12C(=O)Nc1ccc(I)cc12`, the cytotoxicity call is “inactive”.

Consider `C[C@@H]1CN([C@@H](C)CO)S(=O)(=O)c2ccc(Br)cc2O[C@@H]1CN(C)C(=O)c1cnccn1`, for which the cytotoxicity call is “inactive”.

In the case of `C[C@@H]1CN([C@H](C)CO)C(=O)c2cc(NS(=O)(=O)c3ccccc3)ccc2O[C@@H](C)CCCCO[C@H]1CN(C)Cc1ccc(Cl)c(Cl)c1`, the cytotoxicity call is “inactive”.

For `C[C@@H]1CN([C@H](C)CO)C(=O)Cc2cc(NS(=O)(=O)c3cccs3)ccc2O[C@@H]1CN(C)Cc1ccncc1`, the cytotoxicity call was “inactive”.

With `O=C(O)c1cncnc1N1CCCC1`, the cytotoxicity call is “inactive”.

As for `COC(=O)CCc1c(c/2[nH]c1/C=C/1\N=C(/C=C/3\N=C(/C=C/4\N/C(=C2)[C@]2(C)[C@H](C(=O)OC)C(=CC=C42)C(=O)OC)C(=C3C=C)C)C(=C1CCC(=O)O)C)C`, the cytotoxicity call is “active”.

As for `C[C@@H]1CN([C@@H](C)CO)C(=O)c2cccc(NC(=O)Nc3ccc(F)cc3)c2O[C@@H]1CN(C)Cc1ccc(C(F)(F)F)cc1`, the cytotoxicity call is “inactive”.

In the case of `C[C@@H]1CN([C@H](C)CO)C(=O)Cc2cc(NC(=O)C3CCCCC3)ccc2O[C@@H]1CN(C)Cc1ccc(-c2ccccc2)cc1`, the cytotoxicity call is “active”.

Consider `C[C@H]1CN([C@@H](C)CO)C(=O)Cc2cc(NC(=O)Nc3ccc(F)cc3)ccc2O[C@@H]1CN(C)CC1CCCCC1`, for which the cytotoxicity call was “inactive”.

`O=C(O)C[C@](O)(Cc1ccc(O)cc1)C(=O)O`: the cytotoxicity call was “inactive”.

Take `C=CC[C@@H](CC(=O)N[C@@H](CO)Cc1ccccc1)C(=O)N[C@@H](C)COC(=O)[C@@H](CC=C)CC(=O)OC(C)(C)C`: the cytotoxicity call was “inactive”.

In the case of `COC(=O)CCc1ccc(OC)cc1O`, the cytotoxicity call is “inactive”.

Turning to `O=C(C[C@H]1C[C@H]2c3cc(NC(=O)NC4CCCC4)ccc3O[C@H]2[C@H](CO)O1)NCc1ccc(-c2ccccc2)cc1`, the cytotoxicity call was “inactive”.
